The structures appear in SMILES notation. The campaign covered roughly 16,000 compounds. About 5,700 (36%) were called active. Not shown: some 24% with an inconclusive outcome. The call rests on the fitted dose curve; in most records, active means well fitted curve in the direction sought with a large enough effect; inconclusive means small, poorly fitted or top-dose-only effect, or effect the other way; inactive means no such curve, though single readings can be large or run the other way. This is one part of the list.
On the % scale 0 is the no-effect control and ±100 the full control effect.

The assay deals with Cytochrome P450 1A2 (Homo sapiens) (UniProt P05177). Description: Cytochrome panel assay with activity outcomes. To be noted: recombinant CYP, pro-luciferin dealkylation, luminescence, p450-cyp1a2; series mostly up to 57.1 µM.
Chain of Cytochrome P450 1A2 (Homo sapiens) (P05177 whole entry, looked up): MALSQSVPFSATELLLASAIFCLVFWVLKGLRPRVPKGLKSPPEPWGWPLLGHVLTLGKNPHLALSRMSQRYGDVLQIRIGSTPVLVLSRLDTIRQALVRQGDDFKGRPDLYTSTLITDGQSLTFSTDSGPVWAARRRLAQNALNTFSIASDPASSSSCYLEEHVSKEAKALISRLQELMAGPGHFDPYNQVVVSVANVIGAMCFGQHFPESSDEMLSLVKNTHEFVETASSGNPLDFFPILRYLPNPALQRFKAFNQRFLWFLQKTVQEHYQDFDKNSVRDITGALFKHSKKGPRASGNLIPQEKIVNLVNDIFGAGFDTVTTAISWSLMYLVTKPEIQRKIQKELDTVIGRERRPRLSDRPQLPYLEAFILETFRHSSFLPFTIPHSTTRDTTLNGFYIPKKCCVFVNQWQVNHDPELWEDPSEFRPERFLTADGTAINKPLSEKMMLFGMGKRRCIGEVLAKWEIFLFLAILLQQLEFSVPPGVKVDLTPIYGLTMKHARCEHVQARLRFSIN
`CCN(c1ccccc1)S(=O)(=O)c1ccc(NC(=S)NC(=O)c2ccc(Br)o2)cc1`: the AC50 result was “inactive”.

Turning to `CSc1nc(Cl)cc(N(CCO)CCO)n1`, the AC50 entry was “inactive”.

On to `Clc1ccc(C(c2ccc(Cl)cc2)n2cc[n+](C[C@@H](OCc3ccc(Cl)cc3Cl)c3ccc(Cl)cc3Cl)c2)cc1`, for which the AC50 is 31600 nM (active). The same measure, in the same setting: for `CCCN(CCC)CCc1cccc2c1CC(=O)N2` the value was “inactive”.

`O=C1c2ccccc2C2=Nc3ccccc3SC(c3ccccc3F)C12` (configuration not stated): the concentration at half-maximal activity (AC50) is 1410 nM (active). Same read-out and setting: for `CCOC(=O)C1=C(C)NC2=C(C(=O)C(C(=O)OCC)C(c3ccc(OC)cc3)C2)C1c1ccccn1` (configuration not stated) the value was “inactive”. For `CCOC(=O)CCCNC(=O)c1cncc(Br)c1`, the AC50 was 12600 nM (active). Still for that read-out and setting: for `COCCCn1nnnc1SCC(=O)N1CCCC1` the value was “inactive”. For `COc1ccccc1NC(=O)CN1CCC(C(=O)c2ccc(F)cc2)CC1`, the AC50 result was “inactive”. Take `CCc1c2c(nc3ccc(OC)cc13)COC2`: the AC50 was 794 nM (active). Turning to `Cc1oc(-c2ccccc2Cl)nc1CSCC(=O)NC1CC1`, the AC50 is 15800 nM (active). For the compound `NC(N)=N/N=C\c1ccc(C2CCNCC2)cc1`, the activity, negative = inhibition was -12% [at 2.29 µM] (inactive). On to `O=C(Nc1nnc(-c2ccc(Cl)cc2)o1)Nc1ccccc1Cl`, for which the concentration at half-maximal activity (AC50) is 1580 nM (active). On to `COc1ccc(-c2cc(C(F)(F)F)n3nc(C(=O)N4CCCCC4)cc3n2)cc1`, for which the AC50 was 15800 nM (active). Same read-out and setting: for `Cc1nc2nc(C)c(CCC(=O)NCCCN3CCN(c4cccc(Cl)c4)CC3)c(C)n2n1` the value was “inactive”; for `O=C(N/N=C/c1ccco1)c1ccccn1`, 6310 nM (active); for `COc1ccc(OC)c(NC(=O)Cn2cccc2)c1`, 6310 nM (active). Take `Cc1ccc(C2C(C=Nc3c(C)n(C)n(-c4ccccc4)c3=O)=C(c3ccccc3)Oc3ccccc32)cc1` (configuration not stated): the AC50 result is “inactive”. As for `COc1ccc(Cn2nnnc2C(c2ccccc2Cl)N2CCC(C(N)=O)CC2)cc1` (configuration not stated), the AC50 result is “inactive”. Consider `COc1ccccc1NC(=O)c1nc[nH]c1C(=O)Nc1ccccc1OC`, for which the AC50 was 200 nM (active). Still for that read-out and setting: the result for `Cc1ccc(S(=O)(=O)NCC(=O)N(CC(=O)NCc2ccco2)Cc2cccs2)cc1` reads “inactive”; that for `O=C(CCNS(=O)(=O)c1ccc2c(c1)CCC(=O)N2)NCc1ccc2c(c1)OCO2`, “inactive”. The same measure, in the same setting: the result for `O=c1ccc2c(OCCCCc3ccccc3)c3ccoc3cc2o1` reads 501 nM (active).

With `COCCn1c(=O)c(CCc2ccccc2)nc2cnc(OC)nc21`, the AC50 is 10000 nM (active). Turning to `COc1ccccc1N1CCN(Cc2cc(=O)n3ccsc3n2)CC1`, the AC50 result is “inactive”. Still for that read-out and setting: the result for `O=C(N/N=C/C=C/c1ccc([N+](=O)[O-])cc1)c1cccs1` reads “inactive”; that for `N#CC(c1ccc(Cl)cc1)c1nc2ccccc2nc1C(F)(F)F` (configuration not stated), 1580 nM (active). For `N#C/C(=C\c1cc([N+](=O)[O-])c(N2CCCCC2)cc1N1CCCCC1)c1nn(-c2ccccc2)c(N)c1C#N`, the AC50 entry was “inactive”. Consider `Cn1c(-c2ccc(Br)cc2)cnc1NCc1cccnc1`, for which the concentration at half-maximal activity (AC50) was 12600 nM (active). `C/C(=N\NC(N)=S)c1ccc[nH]1`: the AC50 was 3160 nM (active). Still for that read-out and setting: the result for `COc1ccccc1CN1CC2(CCN(S(=O)(=O)c3ccccc3)CC2)C1` reads “inactive”; that for `CCOc1ccc(C(=O)CN2CCN(S(=O)(=O)c3ccc(F)cc3)CC2)cc1`, 20000 nM (active); that for `COc1ccc(C(=O)N2CCC3(CCN(Cc4ccccc4OC)CC3)CC2)cc1`, “inactive”. Turning to `COc1ccc(NC(=O)CC2C(=O)N(c3cccc(OC)c3)C(=O)N2C2CCCCC2)cc1` (configuration not stated), the AC50 entry is “inactive”. In the case of `COc1ccc(C(=O)c2ccccc2)cc1Br`, the concentration at half-maximal activity (AC50) is 10000 nM (active). Same read-out and setting: the result for `COc1ccc(NC(=O)C2(c3ccc(NC(=O)c4ccc(OC(C)=O)cc4)cc3)CCCC2)cc1` reads “inactive”. With `COc1cccc(Nc2ncc3nc(C)c(=O)n(C4CC4)c3n2)c1`, the concentration at half-maximal activity (AC50) is 1260 nM (active). On the same count and under the same terms, for `C[C@@H](C[N+](C)(C)C)OC(N)=O` the value was “inactive”. Consider `CCC[C@H](Sc1nc(N)nc2nc[nH]c12)C(=O)O`, for which the activity, negative = inhibition was -9.79% [at 11.4 µM] (inactive). Take `Cc1nc(SCC(=O)c2cc3ccccc3oc2=O)c(C#N)c(C)c1C(=O)Nc1ccccc1`: the AC50 result was “inactive”. For the compound `Cc1ccc(-c2cccc(OC(=O)c3ccccc3F)c2)cc1`, the concentration at half-maximal activity (AC50) is 1260 nM (active). Regarding `C[C@@H]1[C@H]2CC[C@@H]3[C@@H]4CC=C5C[C@@H](N(C)C)CC[C@]5(C)[C@@H]4CC[C@@]32CN1C`, the activity, negative = inhibition was 6.72% [at 25.6 µM] (inactive).

For the compound `COc1ccc2c(c1)C(=NN)c1cc(OC)ccc1-2`, the half-maximal activity concentration (AC50) was 112 nM (active). Same read-out and setting: the result for `Cc1cc(C(F)(F)F)n2nc(-c3cnn(C)c3C(F)(F)F)c(Cl)c2n1` reads 178 nM (active); that for `Cc1ccc(N(C(C)C(=O)Nc2cc(Cl)ccc2Oc2ccccc2)S(C)(=O)=O)cc1` (configuration not stated), “inactive”; that for `Cc1cccc(-c2n[nH]c([N+](=O)[O-])n2)c1`, 14100 nM (active).

With `CCN(CC)C(=O)C(=O)N/N=C/c1cccc(Br)c1`, the half-maximal activity concentration (AC50) is 10000 nM (active). For the compound `CS(=O)(=O)c1nc(-c2ccccc2)cc(-c2ccccc2)c1C#N`, the AC50 is 891 nM (active). `Cc1ccc(C2/C(=C(/O)c3ccc(Cl)cc3)C(=O)C(=O)N2CC2CCCO2)o1` (configuration not stated): the AC50 result is “inactive”. On the same count and under the same terms, the result for `COC(=O)c1nn(-c2ccccc2)c(-c2ccccc2)c1C(=O)c1ccccc1` reads “inactive”; that for `Cc1cccc(CNc2ncncc2-c2ccc3c(c2)OCO3)c1`, 126 nM (active). Regarding `N=C(N)SCc1cccc2c(=O)cc(-c3ccccc3)oc12`, the AC50 is 126 nM (active). The same measure, in the same setting: the result for `CN1CCN(NC(=O)c2cccc(F)c2)CC1` reads “inactive”.

As for `N#CC(c1ccccn1)(c1ncc(C(F)(F)F)cc1Cl)N1CCOCC1` (configuration not stated), the AC50 result was “inactive”. Take `CC[C@H]1C2=C3C(CC[C@H]4C(OCc5ccc(F)cc5C(F)(F)F)OC[C@](C)([C@@H]34)N(C(=O)OC(C)(C)C)C2)C(COC(C)=O)C1COC(C)=O` (some centres not stated): the AC50 entry was “inactive”. The same measure, in the same setting: the result for `Cc1nc2ccccn2c1C(=O)N/N=C/c1ccccc1[N+](=O)[O-]` reads 15800 nM (active); that for `O=C(OCc1cccc(F)c1)c1ccc2c(c1)-c1ccccc1C2=O`, 3550 nM (active); that for `Cc1cc2nc(CCN(C(=S)NCC(C)C)C3CCCC3)[nH]c2cc1C`, 3160 nM (active). On to `CC(NC(=O)CCSc1nc(-c2ccco2)cc(C(F)(F)F)n1)c1ccccc1` (configuration not stated), for which the AC50 is 12600 nM (active). Turning to `O=C(CN(Cc1ccco1)C(=O)c1ccccc1)Nc1ccc(Cl)c(Cl)c1`, the AC50 was 14100 nM (active). On to `CCn1c(SCC(=O)Nc2sc3c(c2C(N)=O)CCC(C)C3)nnc1-c1ccco1` (configuration not stated), for which the AC50 was 12600 nM (active). On to `NS(=O)(=O)c1ccc(NCc2cnc3ccccc3n2)cc1`, for which the activity, negative = inhibition is -18.2% [at 2.29 µM] (inactive).

As for `COc1ccc2c(c1)c(=O)oc1c(C)c(OCC(=O)N3CCc4ccccc4C3)ccc12`, the AC50 is 2000 nM (active). For the compound `CC1(C)C(=O)N(CCN2CCC(C(=O)c3ccc(F)cc3)CC2)c2ccccc21`, the AC50 result was “inactive”. Take `CCOC(=O)N/N=C1/C[C@@H](O)[C@@H](O)[C@@H]2[C@@H]3C(=O)N([C@@H](C)c4ccccc4)C(=O)[C@H]3CC[C@@H]12`: the activity, negative = inhibition was 3.79% [at 11.4 µM] (inactive). For the compound `O=C1CCCC=C1[C@@H](O)COCc1ccccc1`, the activity, negative = inhibition was -6.11% [at 11.4 µM] (inactive). `Nc1nc2c(ncn2COC(CO)CO)c(=O)[nH]1`: the AC50 entry was “inactive”.

In general, AC50 refers to the midpoint of the concentration-response curve, whichever way the signal moves.

Values taken from PubChem BioAssay AID1851 (National Center for Advancing Translational Sciences (NCATS), 2009).
